Out of some 1,000 compounds screened, about 25 (2%) were called active.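 Rule for the calls: active = rising signal whose fitted curve reaches the 0.54 level within the top valid dose, showing a melting point (actives reach about 13 µM in these data); inactive = the rest, including activity in the opposite direction.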 Only a sample is shown.
Test: SYPRO orange dye artefact, no FGF22 present – biochemical, cherry-picked samples, RT-PCR instrument, artefact control for FGF22 binder project, dose response (AID 743019); note: value is where the raw curve crosses a fixed level and not half-maximal
Details: compound-only SYPRO orange thermal shift counter-screen, no protein; at 38 µM (top of the series) unless noted

Row | SMILES | outcome
1 | COc1cc([N+](=O)[O-])ccc1NC(=O)CN1CCCC1 | inactive
2 | C[C@H]1CN([C@@H](C)CO)C(=O)Cc2cc(NC(=O)Cc3cn(C)c4ccccc34)ccc2O[C@@H]1CN(C)Cc1ccccc1 | inactive [at 42 µM]
3 | Cc1ccc(S(=O)(=O)N(C)C[C@@H]2Oc3cc(C4=CCCC4)ccc3S(=O)(=O)N([C@@H](C)CO)C[C@@H]2C)cc1 | inactive [at 42 µM]
4 | O=C(NN1C(=O)C2C3C=CC(O3)C2C1=O)c1ccccc1 (stereo not given) | inactive
5 | O=C(N[C@@H]1C=C[C@H](CC(=O)N2CCCCC2)O[C@H]1CO)c1cccc(F)c1 | inactive
6 | CCn1ccnc1CN(C)C(=O)c1ccc2nc(Cc3ccc(OC)cc3)oc2c1 | inactive
7 | C[C@@H]1CN([C@@H](C)CO)S(=O)(=O)c2ccc(-c3ccncc3)cc2O[C@@H]1CN(C)C(=O)Nc1ccc(F)cc1 | inactive
8 | O=C(N/N=C/c1ccc([N+](=O)[O-])cc1)c1c[nH]c2ccccc12 | inactive
9 | COc1ccccc1NC(=O)N1[C@H](C#N)[C@H](c2ccccc2)[C@H]1CO | inactive [at 42 µM]
10 | O=C(NCCc1c[nH]c2ccccc12)C(=O)NCC1CCCO1 (stereo not given) | inactive
11 | O=C(c1ccccc1F)N1CC(=O)N2[C@H](C1)[C@H](c1ccc(-c3ccc(F)cc3)cc1)[C@@H]2CO | inactive [at 42 µM]
12 | CS(=O)(=O)c1ccc2nc(NC(=O)c3ccc(Cl)nc3)sc2c1 | inactive
13 | OC[C@H]1[C@H](c2ccc(-c3cccnc3)cc2)[C@H]2CN(Cc3ccccn3)CCCCN21 | inactive
14 | O=C(Nc1ccccc1F)N1[C@H](CO)[C@H]2c3ccccc3NC[C@H]21 | inactive [at 42 µM]
15 | NS(=O)(=O)c1cccc(NC(=O)COC(=O)c2cc([N+](=O)[O-])ccc2N2CCCC2)c1 | inactive
16 | Cc1ccc(NC(=O)Nc2cccnc2)cc1 | inactive
17 | O=C(N/N=C/c1ccc(Cl)c(Cl)c1)c1ccc2nc[nH]c2c1 | inactive
18 | Cc1ccc(S(=O)(=O)Nc2nc3ccccc3s2)cc1[N+](=O)[O-] | inactive
19 | O=C(Nc1nnc(-c2ccccc2F)s1)c1ccccc1F | inactive
20 | O=C(C[C@H]1CC[C@H]2[C@@H](COC[C@H](O)CN2S(=O)(=O)c2cccc(Cl)c2)O1)Nc1ccccc1 | inactive [at 42 µM]
21 | COCCN(C(=O)C(C)C)c1nnc(-c2ccc(C(C)(C)C)cc2)s1 | inactive
22 | C[C@H]1CN([C@@H](C)CO)S(=O)(=O)c2ccc(C3=CCCC3)cc2O[C@H]1CN(C)C(=O)Nc1ccc2c(c1)OCO2 | inactive [at 42 µM]
23 | COc1ccc(-c2cc(=O)oc3cc(OCC(=O)N[C@@H](Cc4c[nH]c5ccccc45)C(=O)O)ccc23)cc1 | inactive
24 | O=S(=O)(ON(c1ccccc1)S(=O)(=O)c1ccccc1)c1ccccc1 | inactive
25 | O=C(Cc1cccnc1)N[C@H]1CC[C@H](CCn2cc(-c3ccccc3F)nn2)O[C@H]1CO | inactive

Row | SMILES | outcome
26 | CC(=O)Nc1ccc(S(=O)(=O)N(CCc2ccccc2)CC(=O)N/N=C/c2ccc(C(=O)O)cc2)cc1 | inactive
27 | CCCOc1ccc(NC(=O)CC2C(=O)N(C)C(=S)N2Cc2ccc3c(c2)OCO3)cc1 (stereo not given) | inactive
28 | CC(C)NC(=O)N1C[C@@H]2[C@H](c3ccccc31)[C@H](CO)N2C(=O)c1ccccn1 | inactive [at 42 µM]
29 | O=C(N/N=C/c1ccc(OCc2ccccc2)cc1)c1ccc(O)cc1 | inactive
30 | C[C@@H]1CCCCO[C@@H](CN(C)Cc2ccncc2)[C@H](C)CN([C@H](C)CO)C(=O)c2cc(NC(=O)Cc3ccccc3)ccc2O1 | inactive
31 | Cc1cccc(S(=O)(=O)N2C[C@@H](O)COC[C@H]3O[C@H](CC(=O)Nc4ccc(-c5ccccc5)cc4)CC[C@@H]32)c1 | inactive [at 42 µM]
32 | CN1C(=O)c2cccc3c(N)ccc(c23)C1=O | inactive
33 | CN1C(=O)c2cc(NC(=O)c3cccc(F)c3)ccc2OC[C@@H]2O[C@H](CC(=O)N3CCc4ccccc4C3)CC[C@@H]21 | inactive
34 | COc1ccccc1C(=O)NNC(=O)c1ccc(NC(=O)c2ccccc2)cc1 | inactive
35 | C[C@@H]1CN([C@H](C)CO)S(=O)(=O)c2ccc(-c3ccncc3)cc2O[C@@H]1CN(C)C(=O)Nc1ccc(C(F)(F)F)cc1 | inactive
36 | Cc1c(CCO)sc[n+]1CC(=O)OC12CC3CC(CC(C3)C1)C2 | inactive
37 | COc1ccc(-c2ccc([C@H]3[C@H]4CN(C(=O)c5ccc6c(c5)OCO6)CCCCN4[C@H]3CO)cc2)cc1 | inactive [at 42 µM]
38 | CC(=O)N1c2ccc(S(=O)(=O)N3CCC(C(=O)NCc4ccc(F)cc4)CC3)cc2CC1C (stereo not given) | inactive
39 | CC(C)NC(=O)N(C)C[C@@H]1Oc2c(NC(=O)c3nc4ccccc4s3)cccc2C(=O)N([C@H](C)CO)C[C@H]1C | inactive [at 42 µM]
40 | CCCCN1CC(N2CCN(Cc3cccc(C)c3)CC2)CS1(=O)=O (stereo not given) | inactive
41 | Cc1ccc(NC(=O)O/N=C/c2cccc([N+](=O)[O-])c2)cc1 | inactive
42 | CC(=O)NC[C@@H]1[C@@H](c2ccccc2)[C@@H](CO)N1C(=O)Cc1cccnc1 | inactive [at 42 µM]
43 | O=C(COc1ccc([N+](=O)[O-])cc1)Nc1cccc(C(=O)Nc2ccccc2C(=O)O)c1 | inactive
44 | CC(C)(C)N1C(=O)c2c(C(=O)OCc3ccccc3)[nH]c(-c3ccccc3)c2C1=O | inactive
45 | COc1cc(NC(=O)c2ccc3c(c2)OCO3)ccc1NC(=O)c1cccs1 | inactive
46 | O=C(C[C@H]1C[C@@H]2c3cc(NC(=O)Nc4ccc(C(F)(F)F)cc4)ccc3O[C@@H]2[C@@H](CO)O1)NCC1CC1 | inactive [at 10 µM]
47 | CNC[C@@H]1Oc2ccc(NC(=O)C3CCCCC3)cc2C(=O)N([C@@H](C)CO)C[C@H]1C | inactive
48 | COCC(=O)Nc1ccc2c(c1)OC[C@H](C)N(C)C[C@@H](C)[C@@H](OC)CN(C)C2=O | inactive [at 42 µM]
49 | O=C(N/N=C/c1c[nH]c2ccccc12)c1cc2ccccc2o1 | inactive
50 | Cc1ccc(S(=O)(=O)NCCC(=O)Nc2ccc(C)c(Cl)c2)cc1C | inactive

Reference: PubChem BioAssay AID743019 (Broad Institute, 2013)
